Source: PubChem
Rows were chosen to be rich in hits. Some 3.7% of all compounds tested hit in one or more screens of this group.
TIM10 inh: growth inhibitors of TIM10 yeast strain; inhibition, % at 10 µM; S. cerevisiae TIM10 strain growth, BacTiter-Glo luminescence, 24 h; 1.4% of 330,000 active; AID 463195;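 active means inhibition of 40% or more at the single tested concentration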;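 further: wild-type TIM10 isogenic control strain grown at permissive 25 °C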
Rce1 inhib: inhibitors of yeast Ras-converting enzyme; Q03530; yeast membranes, quenched prenylated peptide cleavage fluorescence; calls only; 0.27% of 290,000 active;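 active means fall in fluorescence gain of 50% or more versus controls, with final raw signal at or below 3038400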;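 further: plate controls were neutral control wells for no effect and wells lacking membranes for full effect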
Target sequence (Q03530 whole entry, looked up): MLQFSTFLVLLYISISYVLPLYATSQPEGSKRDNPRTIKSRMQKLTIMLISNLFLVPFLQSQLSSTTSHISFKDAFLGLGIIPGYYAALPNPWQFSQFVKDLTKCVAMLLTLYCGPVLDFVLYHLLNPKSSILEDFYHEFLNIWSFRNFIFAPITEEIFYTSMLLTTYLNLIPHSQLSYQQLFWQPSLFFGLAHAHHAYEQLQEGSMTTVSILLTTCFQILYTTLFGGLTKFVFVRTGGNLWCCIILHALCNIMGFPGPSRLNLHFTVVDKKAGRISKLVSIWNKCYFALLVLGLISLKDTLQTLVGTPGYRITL
tim23-1 inh: inhibits growth of tim23-1 mutant yeast. S. cerevisiae tim23-1 growth, BacTiter-Glo luminescence, 24 h. inhibition, % at 20 µM. 1.3% of 330,000 active;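 active means growth inhibition of the mutant yeast at or above 50%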;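 further: temperature-sensitive mutant grown at 25 °C; plate controls were DMSO-treated mutant yeast for no effect and medium wells lacking yeast for full effect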
PfHsp90 yeast 2: inhibits growth of yeast expressing Plasmodium falciparum Hsp90; inhibition, % at 9.4 µM; 0.32% of 310,000 active; S. cerevisiae expressing PfHsp90, BacTiter-Glo ATP, 48 h; yeast lacking PDR1 and PDR3 efflux regulators;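 active means every replicate shows inhibition above about 80%, whatever the replicate mean, limit read from the data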;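 further: 0% = DMSO neutral controls and 100% = 20 µM radicicol positive controls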
tim10-1 inh: tim10-1 yeast growth inhibition | S. cerevisiae tim10-1 ts strain growth, BacTiter-Glo, 24 h | 2.2% of 330,000 active | inhibition, % at 20 µM;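 active means inhibition of at least 40%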;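 further: mutant grown at 25 °C; 0% = DMSO wells with yeast and 100% = wells holding no yeast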
tim10-1 conf: confirmation of tim10-1 mutant yeast growth inhibitors. shares compounds with tim10-1 inh. S. cerevisiae tim10-1 ts strain growth, BacTiter-Glo, 24 h. inhibition, % at 20 µM. 56% of 7,400 active. AID 463213;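 active means inhibition of yeast growth at or above a set limit in either of two repeat tests at 20 µM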;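 further: tim10-1 mutant grown at permissive 25 °C to find synthetic lethal compounds; 0% = DMSO yeast wells and 100% = medium wells without yeast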
tim10 confirm: TIM10 yeast growth inhibition, confirmed; shares compounds with TIM10 inh; S. cerevisiae tim10 strain growth, BacTiter-Glo luminescence, 24 h; inhibition, % at 10 µM; 63% of 4,600 active; AID 463215;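 active means inhibition of yeast growth at or above a set limit in either of two replicates at 10 µM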;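 further: this counterscreen used the strain with wild-type TIM10; 0% = yeast with DMSO and 100% = medium wells lacking yeast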
tim23-1 confirm: tim23-1 yeast growth inhibition, confirmed. shares compounds with tim23-1 inh. S. cerevisiae tim23-1 growth, BacTiter-Glo luminescence, 24 h. 83% of 4,400 active. inhibition, % at 20 µM;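 active means inhibition above about 39% in either of two replicate wells at 20 µM, limit read from the data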;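 further: temperature-sensitive tim23-1 mutant grown at 25 °C; 0% = DMSO wells with yeast and 100% = medium wells without yeast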
Starred values were filed as active, the others as inactive; i = inactive; . = no result shown.

SMILES | TIM10 inh | Rce1 inhib | tim23-1 inh | PfHsp90 yeast 2 | tim10-1 inh | tim10-1 conf | tim10 confirm | tim23-1 confirm
O=C(Nc1nc2c(Br)cccc2s1)C1CC1 | 20 | i | 80* | 24 | 46* | 36* | . | 76*
Cc1ccc(N(C)C(=O)c2ccc3c(Cl)c4c(nc3c2)CCC4)cc1C | 21 | i | 55* | -4 | 41* | 35* | . | 56*
O=C(CCC(=O)N1CCCCCC1)NCc1ccc(F)cc1 | 2 | i | 2 | 5 | -8 | . | . | .
CC(=O)NC1=NC(=O)/C(=C/c2cn(C(C)=O)nc2-c2ccccc2)S1 | -21 | . | -1 | 19 | 5 | . | . | .
CC(/C=C/c1ccccc1)=N/NC(=O)c1cccc(Br)c1 | 20 | i | -3 | -13 | 17 | . | . | .
CCc1cc2c(=O)nc3n(c2s1)Cc1ccccc1/C3=C(/O)c1ccccc1Cl | 35 | i | 66* | 3 | 59* | 42* | . | 40*
COC(=O)c1ccccc1NC1=C/C(=N\S(=O)(=O)c2cccs2)c2ccccc2C1=O | 41* | i | 56* | 0 | 46* | 41* | 27 | 40*
O=C(O)c1cc2c(cc1Br)OCCCO2 | 12 | i | 10 | 13 | 4 | . | . | .
COc1ccc(/C=C2\SC(=O)NC2=S)cc1OC | 33 | i | 52* | -68 | 41* | 37* | . | 48*
COc1ccc(-c2oc3ccccc3c(=O)c2OC(C)=O)cc1 | 55* | i | 60* | 3 | 42* | 34* | 48* | 59*
O=C(Oc1ccc(Br)cc1C(=S)N1CCOCC1)c1ccc([N+](=O)[O-])cc1[N+](=O)[O-] | 68* | i | 67* | -8 | 71* | 77* | 78* | 84*
COc1ccccc1-n1cnnc1SCC(=O)Nc1cccc(S(N)(=O)=O)c1 | -14 | i | 4 | -16 | 15 | . | . | .
Cn1c(NCCO)nc2c(c1=O)C1(CCCCC1)Cc1ccccc1-2 | 31 | i | 59* | -6 | 59* | 37* | . | 63*
S=C(Nc1ccc(Cl)cc1)c1sc(N2CCCCC2)nc1N1CCOCC1 | 6 | i | -7 | 16 | 4 | . | . | .
Cc1ccc(-c2cc(C(F)F)nc(N3CCOCC3)n2)cc1 | -15 | i | -12 | -10 | -10 | . | . | .
CCOC(=O)N1CCN(c2ncnc3scc(-c4ccc(Cl)cc4)c23)CC1 | 32 | i | 57* | -7 | 46* | 40* | . | 44*
CC1=NN(c2ccccc2)C(=O)/C1=C/c1cccc(C)c1 | 20 | i | 35 | 24 | 14 | . | . | .
COc1ccc(CCNC(=O)c2nnc(Cc3ccc(Cl)cc3)o2)cc1OC | -11 | i | -5 | -19 | 16 | . | . | .
COc1ccc2c(c1)CC/C2=N\OC(=O)c1cccc(C)c1 | 83* | i | 53* | -34 | 62* | 41* | -13 | 82*
Cc1sc(NC(=O)c2ccco2)c(CN2CCN(c3ccccn3)CC2)c1C | 27 | i | 59* | -20 | 48* | 32* | . | 55*
Cc1ccc(-c2ccnc3c(Br)c(C)nn23)cc1 | 15 | i | 58* | -13 | 41* | 30 | . | 39*
Cc1ccc(-n2c(-c3ccncc3)nnc2-c2cccs2)cc1 | -21 | i | 32 | -5 | 33 | . | . | .
O=C(Nc1ccnn1C1CCN(C(=O)CCc2ccc(F)cc2)CC1)C1CCOC1 (configuration not stated) | 6 | i | 2 | -1 | 9 | . | . | .
FC(F)(F)c1cc(C(F)(F)F)c2ccc(N3CCN(c4ccc(Cl)cc4)CC3)nc2n1 | -29 | i | -36 | -10 | 18 | . | . | .
